Results taken from PubChem BioAssay (NCATS).
“And” between values parts separate entries of the source, which are not always exact repeats. Identical values can stand only once. Records with an inconclusive call do not appear. The source made the active and inactive calls. Calls follow the shape of the dose curve; as a rule, active = well fitted curve in the direction sought with a large enough effect; inconclusive = small, poorly fitted or top-dose-only effect, or another doubt; inactive = no such curve, though single readings can be large; an effect the other way counts as inactive or inconclusive.

What was measured:
[1] = Viability qHTS for spleen associated tyrosine kinase inhibitor (SYKi) naive MV4-11 cells (AID 1963823); also: nearly all actives have a fitted effect of over 40% in size
In short: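 Read-out: CellTiter-Glo luminescence. Exposure: 72 hr, 37 C, 5% CO2, 95% humidity. Cells: MV4-11 without SYK inhibitor history, 500/well, qHTS format.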

[2] = Quantitative highthroughput screen to assess conditional lethalithy of NOMO1 cells grown in RPMI1640 with untreated serum (RPMI+s) (AID 1963876); also: nearly all actives have a fitted effect of over 35% in size;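 as to Viability: 100% = DMSO wells and 0% = empty wells without cells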
In short: (§1)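 Each medium arm—HPLM with 10% dialyzed FBS, or RPMI1640 with 5 mM glucose and 10% untreated or dialyzed FBS—was screened against an 11-point, 3-fold compound titration for 48 h at 37 °C, with CellTiter-Glo luminescence as endpoint.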

[3] = Quantitative highthroughput screen to assess conditional lethalithy of NOMO1 cells grown in RPMI1640 with dialyzed fetal bovine serum (RPMI+ds) (AID 1963877); also: nearly all actives have a fitted effect of over 30% in size;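 as to Viability: series mostly up to about 46 µM; 100% = DMSO control wells and 0% = empty wells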
In short: as §1

[4] = Quantitative highthroughput screen to assess conditional lethalithy of NOMO1 cells grown in Human Plasma-Like Medium with dialyzed fetal bovine serum (HPLM+ds) (AID 1963878); also: nearly all actives have a fitted effect of over 35% in size;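 as to Viability: 100% = DMSO wells and 0% = empty wells on each plate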
In short: as §1

[5] = Quantitative highthroughput screen to assess conditional lethalithy of P12 Ichikawa cells grown in Human Plasma-Like Medium with dialyzed fetal bovine serum (HPLM+ds) (AID 1963879); conditions: Potency: viability; also: nearly all actives have a fitted effect of over 35% in size; as to Viability: series mostly up to about 46 µM
In short: as §1

[6] = Quantitative highthroughput screen to assess conditional lethalithy of P12 Ichikawa cells grown in RPMI1640 with dialyzed fetal bovine serum (RPMI+ds) (AID 1963880); conditions: Potency: P12-Ichikawa viability; also: nearly all actives have a fitted effect of over 35% in size;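 as to Viability: 100% = DMSO wells and 0% = empty wells on each plate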
In short: as §1

[7] = Quantitative highthroughput screen to assess conditional lethalithy of P12 Ichikawa cells grown in RPMI1640 with untreated serum (RPMI+s) (AID 1963881); conditions: Potency: viability; also: nearly all actives have a fitted effect of over 35% in size;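 as to Viability: series mostly up to about 46 µM; 100% = DMSO wells and 0% = empty wells without cells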
In short: as §1

[8] = Quantitative highthroughput screen to assess conditional lethalithy of SEM cells grown in Human Plasma-Like Medium with dialyzed fetal bovine serum (HPLM+ds) (AID 1963882); also: nearly all actives have a fitted effect of over 35% in size; as to Viability: series mostly up to about 46 µM
In short: as §1

[9] = Quantitative highthroughput screen to assess conditional lethalithy of SEM cells grown in RPMI1640 with unreated serum (RPMI+s) (AID 1963883); also: nearly all actives have a fitted effect of over 35% in size;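 as to Viability: 100% = DMSO wells and 0% = empty wells without cells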
In short: as §1

[10] = Quantitative highthroughput screen to assess conditional lethalithy of SEM cells grown in RPMI1640 with dialyzed fetal bovine serum (RPMI+ds) (AID 1963884); also: nearly all actives have a fitted effect of over 35% in size;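 as to Viability: series mostly up to about 46 µM; 100% = DMSO control wells and 0% = empty wells without cells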
In short: as §1

[11] = Cellular viability qHTS for adrenocortical cancer (ACC) cell line SW-13 (AID 1963989); conditions: SW-13 ACC cells viability, CellTiter-Glo, 48 h; activity (max response): active compounds read low; also: nearly all actives have a fitted effect of over 65% in size;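 as to activity (max response): cells grown in serum-free medium with ITS supplement; % is scaled to controls: 0 for no effect and ±100 for the full control effect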
In short: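 Viability was read as CellTiter-Glo luminescence after 48 h compound treatment (up to 46 uM final) of SW-13 cells grown serum-free; titration curves were fit with a four-parameter logistic model to give IC50 and efficacy.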

[12] = Cellular viability qHTS for adrenocortical cancer (ACC) cell line NCI-H295R (AID 1963990); also: nearly all actives have a fitted effect of over 60% in size
In short: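 CellTiter-Glo ATP luminescence, read 48 h after compound addition, measured viability of NCI-H295R adrenocortical cells grown serum-free with ITS. Final concentrations spanned up to 46 uM. Data normalized to DMSO and doxorubicin, fitted for IC50 and maximal response.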
Potency is read from the fitted curve at half-maximal effect.

c1cc(CN2CCCNCCNCCCNCC2)ccc1CN1CCCNCCNCCCNCC1
inactive: Potency [1] | Potency [2] | Potency [3] | Potency [4] | Potency [5] | Potency [6] | Potency [7] | Potency [8] | Potency [9] | Potency [10] | activity (max response) [11] -19.4% | Potency [12]

Clc1ccc2c(c1)C(N1CCNCC1)=Nc1ccccc1O2
inactive: Potency [1] | Potency [2] | Potency [3] | Potency [4] | Potency [5] | Potency [7] | Potency [8] | Potency [9] | Potency [10] | activity (max response) [11] -1.69%

CC(=O)N(C)C1(c2ccccc2)CCN(CCC[C@]2(c3ccc(Cl)c(Cl)c3)CCCN(C(=O)c3ccccc3)C2)CC1
active: Potency [1] 4.11 µM | Potency [2] 1.87 µM | Potency [3] 1.87 µM | Potency [4] 0.526 µM | Potency [5] 2.96 µM | Potency [6] 2.96 µM | Potency [8] 0.662 µM | Potency [9] 0.743 µM | Potency [10] 1.05 µM

CC1=NN(c2ccccc2)C(=O)C1
inactive: Potency [2] | Potency [3] | Potency [4] | Potency [5] | Potency [6] | Potency [7] | Potency [8] | Potency [9] | Potency [10] | activity (max response) [11] 8.8% and -4.32% | Potency [12]
active: Potency [1] 11.9 µM

COc1ccccc1-c1cccc(-c2c(O)c3cc(C#N)c(Cl)cc3[nH]c2=O)c1
inactive: Potency [1] | activity (max response) [11] -20.9% | Potency [12]
active: Potency [2] 17.1 µM | Potency [3] 19.1 µM | Potency [4] 6.79 µM | Potency [5] 4.81 µM | Potency [6] 8.55 µM | Potency [7] 10.8 µM | Potency [8] 8.55 µM | Potency [9] 2.7 µM | Potency [10] 5.4 µM

CC(C(=O)O)c1ccc(-c2ccccc2)c(F)c1 (stereo not given)
inactive: Potency [1] | Potency [2] | Potency [3] | Potency [4] | activity (max response) [11] -8.73% | Potency [12]
active: Potency [8] 14.8 µM

CCN(CC)Cc1ccc2cc(COC(=O)Nc3ccc(C(=O)NO)cc3)ccc2c1
active: Potency [1] 291 nM and 468 nM | Potency [2] 3.72 µM | Potency [3] 3.72 µM | Potency [4] 2.96 µM | Potency [5] 2.35 µM | Potency [6] 2.35 µM | Potency [8] 1.66 µM | Potency [9] 2.09 µM | Potency [10] 1.87 µM | Potency [11] 2.82 µM | Potency [12] 1.78 µM

C=C(c1ccc(C(=O)O)cc1)c1cc2c(cc1C)C(C)(C)CCC2(C)C
inactive: Potency [2] | Potency [5] | Potency [6] | Potency [8] | Potency [9] | Potency [10] | activity (max response) [11] -0.298% and -6.68% | Potency [12]
active: Potency [1] 0.468 µM | Potency [3] 1.05 µM | Potency [4] 0.469 µM

COc1ccc(F)c(F)c1C(=O)c1cnc(NC2CCN(S(C)(=O)=O)CC2)nc1N
active: Potency [1] 0.651 µM | Potency [2] 4.69 µM | Potency [3] 6.62 µM | Potency [4] 4.18 µM | Potency [5] 20.9 µM | Potency [6] 11.8 µM | Potency [7] 11.8 µM | Potency [8] 4.69 µM | Potency [9] 4.18 µM | Potency [10] 5.9 µM | Potency [11] 3.55 µM | Potency [12] 3.16 µM

Nc1cccc2c1CN(C1CCC(=O)NC1=O)C2=O (stereo not given)
inactive: Potency [2] | Potency [3] | Potency [4] | Potency [5] | Potency [7] | Potency [8] | Potency [10] | activity (max response) [11] -7.43% | Potency [12]
active: Potency [1] 4.22 µM

CCCCC(CC)COC(=O)C(C#N)=C(c1ccccc1)c1ccccc1 (stereo not given)
inactive: Potency [2] | Potency [3] | Potency [4] | Potency [5] | Potency [6] | Potency [7] | Potency [8] | Potency [9] | Potency [10] | activity (max response) [11] 0.298% and -14.7% | Potency [12]
active: Potency [1] 26.6 µM

C[C@](Cc1c[nH]c2ccccc12)(NC(=O)OC1C2CC3CC(C2)CC1C3)C(=O)NC[C@H](NC(=O)CCC(=O)O)c1ccccc1 (stereo not given in full)
inactive: Potency [1] | Potency [2] | Potency [3] | Potency [4] | Potency [5] | Potency [6] | Potency [7] | Potency [8] | Potency [9] | activity (max response) [11] 0.678% | Potency [12]

NC1CCC(N[C@@H]2C[C@H]2c2ccccc2)CC1 (stereo not given in full)
inactive: Potency [1] | Potency [2] | Potency [3] | Potency [4] | Potency [5] | Potency [8] | Potency [10] | activity (max response) [11] -23.4%

Cc1c(CCOc2ccc(C(=O)O)cc2)c2cc(Cl)ccc2n1C(c1ccccc1)c1ccccc1
active: Potency [5] 14.8 µM
inactive: Potency [1] | Potency [2] | Potency [3] | Potency [6] | Potency [7] | Potency [8] | Potency [9] | Potency [10] | activity (max response) [11] -0.782% | Potency [12]

CCCc1nc(C)c2c(=O)[nH]c(-c3cc(S(=O)(=O)N4CCN(CC)CC4)ccc3OCC)nn12
active: Potency [2] 9.35 µM | Potency [3] 9.35 µM | Potency [4] 9.35 µM | Potency [5] 16.6 µM | Potency [6] 9.35 µM | Potency [7] 10.5 µM | Potency [8] 11.8 µM | Potency [9] 9.35 µM | Potency [10] 7.43 µM
inactive: Potency [1] | activity (max response) [11] -1.6% and 3.7% | Potency [12]
